VHR inh abs = inhibitors of human VHR1 phosphatase (DUSP3); recombinant VHR phosphatase, pNPP absorbance; AID 1654; 290,000 compounds, 0.52% hits; P51452; inhibition, % at 13.3 µM; in the data active means inhibition above about 50%
Target sequence (P51452 whole entry, looked up): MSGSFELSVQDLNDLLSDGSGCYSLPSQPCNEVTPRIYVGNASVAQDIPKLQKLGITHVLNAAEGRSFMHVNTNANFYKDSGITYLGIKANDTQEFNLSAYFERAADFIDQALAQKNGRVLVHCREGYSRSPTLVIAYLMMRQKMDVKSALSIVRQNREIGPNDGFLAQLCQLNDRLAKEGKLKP
Sa ugtP lethal = growth inhibition of S. aureus ugtP deletion strain; S. aureus RN4220 ugtP deletion, OD600 growth, 16 h; growth inhibition, % (test concentration not listed); 330,000 compounds, 0.54% hits; in the data active means growth inhibition above about 68%;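 further: plate controls were untreated wells for no effect and antibiotic for full effect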
PrPC TRFRET = cell surface PrPC inhibition, primary TR-FRET screen; P04156; TR-FRET read-out; inhibition, % at 13.8 µM; 370,000 compounds, 0.43% hits; AID 720596; in the data active means inhibition above about 24%; further: 0% = median of the test wells and 100% = reference compound wells
SARS 3CLpro inh = SARS-CoV 3CLpro protease inhibition; P0C6X7; recombinant SARS-CoV 3CLpro, quenched FRET peptide cleavage; inhibition, % at 6 µM; 290,000 compounds, 0.14% hits; in the data active means inhibition above about 12%
Sa RN4220 lethal = kills Staphylococcus aureus RN4220; 330,000 compounds, 0.33% hits; S. aureus RN4220 growth, OD600, 16 h; inhibition, % (test concentration not listed); in the data active means inhibition above about 85%;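 further: plate controls were untreated cells for no effect and reference antibiotic for full effect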
BJeLR viability = BJeLR cell viability loss | BJeLR (HRASV12) viability, CellTiter-Glo ATP luminescence, 48 h | inhibition, % (test concentration not listed) | 300,000 compounds, 0.17% hits | AID 1554; in the data active means inhibition above about 50%
* hit, by the source's call; / = not tested or not shown; ! = not confirmed by another sample. Sampled rows, rich in hits. Any-hit rate of the full collection: about 1.4%.

SMILES	VHR inh abs	Sa ugtP lethal	PrPC TRFRET	SARS 3CLpro inh	Sa RN4220 lethal	BJeLR viability
COC1C(OC(N)=O)C(O)C(Oc2ccc3c(O)c(NC(=O)c4ccc(O)c(CC=C(C)C)c4)c(=O)oc3c2C)OC1(C)C (centres undefined)	/	99*	/	/	100*	/
O=C(NCCCN1CCCCC1)C1CCC(CNS(=O)(=O)c2cccc3nsnc23)CC1 (centres undefined)	-9	1	-53	-2	1	1
COc1ccccc1N(CC(=O)N1CCCCCC1)S(=O)(=O)c1ccc(C)cc1	50*	-2	12	-3	5	-8
CCCCC(NC(=O)Cc1c(C)c2cc3c(-c4ccccc4)coc3c(C)c2oc1=O)C(=O)O (centres undefined)	-12	100*	3	2	98*	-7
COC(=O)C1C(=O)C=C(Nc2ccc(F)cc2)CC1c1ccc(OC)cc1 (centres undefined)	15	3	0	-2	6	-1
C=Cc1cc(OC)c2c(c1)c(=O)oc1c2cc(OC)c2c(O)ccc(C3OC(C)C(O)C(C)(O)C3O)c21 (centres undefined)	/	/	31*	/	/	/
O=C(CC1CC=CCC(Cc2ccc(F)cc2)C(=O)OCC(c2ccccc2)NC1=O)NCCO (centres undefined)	/	4	/	/	7	/
COc1cc(OCc2ccccc2)c2c(CCC(=O)O)cc(=O)oc2c1	/	/	11	/	/	/
CC(C)N(Cc1cnn(C)c1)C(=O)c1ccc(OC2CCN(Cc3ccccn3)CC2)cc1	57*	4	-4	3	5	-7
Cc1cc(=O)[nH]c(NN=Cc2cc(Br)ccc2O)n1	/	/	-4	/	/	/
FC(F)(F)c1cnc(NNC(=S)Nc2ccc(Cl)cc2)c(Cl)c1	-3	70	10	3	92*	20
CC1CN(C(C)CO)C(=O)c2cc(NS(=O)(=O)c3ccc(Cl)cc3)ccc2OC1CN(C)Cc1ccncc1 (centres undefined)	/	3	/	/	3	/
Cc1cc(C)cc(N(CC(=O)NC2CCCC2)C(=O)CCC(=O)Nc2nc(C)cs2)c1	18	8	3	3	1	-13
O=C(NC(=S)Nc1ccc(N2CCOCC2)cc1)c1cccc(Cl)c1	2	93*	7	2	5	-7
FC(F)(F)Oc1ccc(NC(=S)Nc2ccc(OC(F)(F)F)cc2)cc1	9	92*	4	6	99*	-10
CCOC(=O)[C@]12Cc3ccccc3[C@H]1N(C(C)C)C(=O)c1ccccc12	/	/	2	/	/	/
CCOc1ccc(NC(=O)n2ncc3c(C)cccc32)cc1	5	-1	0	0	-3	10
Clc1ccc(-n2ncc3c(NCc4cccs4)ncnc32)cc1	/	-4	-2	5	-7	-7
CCn1cc(C(=O)NCc2cccnc2)c(=O)c2cc(F)c(N3CCN(C(=O)c4ccco4)CC3)cc21	15	100*	17	0	96*	0
CCN(CC)C(=O)c1[nH]cnc1C(=O)NC(Cc1ccccc1)C(=O)OCc1ccccc1 (centres undefined)	/	4	/	/	8	/
COc1ccc(-c2sc3ccccc3c2-c2ccc(OCCN(C)C)cc2)cc1	/	100*	-1	/	101*	/
CCCOc1ccc(C2C(=C(O)c3c(C)[nH]c(C(=O)OC)c3C)C(=O)C(=O)N2CCN(C)C)cc1 (centres undefined)	/	-5	/	/	2	/
COC(=O)CSc1nc2ccccc2n1CC(=O)N(C(C)C)C(C)C	52*	-3	9	-8	4	-2
COCc1cccc(C2=CC(=O)CC(c3ccc(OC)cc3)C2)c1 (centres undefined)	/	6	/	/	8	/
CCN1C(=NCCc2ccc([N+](=O)[O-])cc2)NC(c2ccccc2)C(C(=O)OC)C1C (centres undefined)	/	2	/	/	1	/
SMILES	VHR inh abs	Sa ugtP lethal	PrPC TRFRET	SARS 3CLpro inh	Sa RN4220 lethal	BJeLR viability
Brc1ccc2nc(-c3ccco3)c(Cc3ccsc3)n2c1	/	/	34*	/	/	/
c1cc2c(cc1C1CCCCC1)c1c3n2CCCNC3CCC1 (centres undefined)	-9	87*	-10	0	89*	8
O=C(NC1CCOC1)c1cc(COc2cccc(C(F)(F)F)c2)on1 (centres undefined)	51*	-4	5	-2	2	-1
O=C(CCCN1C(=O)c2ccccc2C1=O)NCc1cccnc1	18	-10	2	-5	3	12
COc1cccc(C=NNc2ncnc3scc(-c4ccccc4)c23)c1O	/	46	/	/	11	/
Cn1cccc1C(=O)OCc1ccc(C(C)(C)C)cc1	-30	94*	2	-2	-4	0
Nc1nc(CCl)nc(N(c2ccccc2)c2ccccc2)n1	35	6	0	4	3	65*
CCCN1CCC(=O)N(C(COc2ccccc2)c2ccccc2)CC1 (centres undefined)	/	1	/	/	3	/
c1ccc(C2(CN3CCNCC3CC3CCCCC3)CC2)cc1 (centres undefined)	/	-2	/	/	0	/
CCn1cc(C(=O)O)c(=O)c2cc(F)c(N3CCN(C(=S)NC(=O)c4ccc(F)cc4)CC3)cc21	25	84	5	0	86	-2
Cc1[nH]n(-c2ccccc2)c(=O)c1N=Nc1ccccc1	9	6	1	-3	6	3
CCCCCCCCCCCCCCCC(=O)OC(CC(=O)O)C[N+](C)(C)C (centres undefined)	/	99*	-5	/	42	/
COc1cccc(C2C([N+](=O)[O-])=C(N)Oc3c2c(=O)oc2ccccc32)c1 (centres undefined)	52*	6	3	2	7	-5
Cc1ccc(N2C(=O)N3C(c4ccc(F)cc4)C4C(=O)N(C5CCCCC5)C(=O)C4[C@]3(Cc3ccccc3)C2=O)cc1 (some centres undefined)	/	11	/	/	14	/
CC(C)CN1CCC(=O)N(C(CSc2ccccc2)Cc2ccccc2)CC1 (centres undefined)	/	4	/	/	5	/
O=C(NCc1ccccc1F)C1CCCN1S(=O)(=O)c1ccc(F)cc1 (centres undefined)	59*	5	4	3	-2	-2
CN1CCC(=O)N(C(CSc2ccccc2)c2ccccc2)CC1 (centres undefined)	/	-3	/	/	3	/
Nc1nnc(SCC(=O)Nc2ccc(Cl)c(C(=O)O)c2)s1	56*	-1	-10	4	-1	7
CC1(C)CC[C@]2(C(=O)O)CC[C@]3(C)C(=CCC4[C@@]5(C)CCC(O)C(C)(C)C5CC[C@]43C)C2C1 (some centres undefined)	/	91*!	/	/	81	/
CCOC(=O)/C=C(\C)Sc1cc(O)c2ccccc2c1O	28	93*	1	11	97*	/

Screens: PubChem BioAssay, several laboratories
